This passage reports binding signal results from PMC7819943, “Rice protein-binding microarrays: a tool to detect cis-acting elements near promoter regions in rice”.

The full ranking holds about 68,000 sequences; the median of “fluorescence intensity (a.u.)” is about 9,100, and the highest 2% start at about 16,000. The full list was thinned out, with the highest values kept by preference.

Sequence of OsWRKY34 (Q0JBA9 entry or part of it): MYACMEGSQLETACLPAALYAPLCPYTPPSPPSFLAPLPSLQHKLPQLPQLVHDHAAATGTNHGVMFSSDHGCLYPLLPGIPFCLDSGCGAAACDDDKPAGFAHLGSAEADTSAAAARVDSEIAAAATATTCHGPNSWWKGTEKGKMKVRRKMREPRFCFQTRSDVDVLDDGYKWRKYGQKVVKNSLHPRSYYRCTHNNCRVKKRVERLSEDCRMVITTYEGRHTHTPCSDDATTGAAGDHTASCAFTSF

The test addresses OsWRKY34 (Oryza sativa, UniProt Q0JBA9 1-250). Briefly: protein-binding microarray (RPBM); PBS, 2% BSA, 51.3 ng/ul salmon testes DNA, 50 uM zinc acetate, 200 nM TF, 25 C, 1 h; high values mean tight binding. Particulars: protein: recombinant; tags: N-terminal polyhistidine and DsRed monomer fusion (pET32a); label: CyDye5-dUTP incorporated in the synthesized complementary strand; 3' TTTTT single-stranded linker to array surface; dsDNA, one strand shown. In outline: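 The binding signal is fluorescence intensity per feature, in arbitrary units, read on an Axon 4000B scanner. Polyhistidine- and DsRed-tagged transcription factors (N-terminal fusions) from E. coli BL21-CodonPlus were purified on Ni–NTA and applied at 200 nM for 1 h at 25 °C to a double-stranded, BSA-blocked custom Agilent array in buffer with 50 µM zinc acetate.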
For “GGTTGAGGCTGTTTTCCGATCGTTCCGACCGTTTTCATCCCGGAGTCACCTAGTGCAG”, the binding signal is 8700 fluorescence intensity (a.u.). As for “GAGGTGGTGGAGGAGGAGGCCAGGGGTTCGTTGGCGGCGGCGGAGTCACCTAGTGCAG”, the figure is 8840 fluorescence intensity (a.u.). As for “CCGGTGGGGTGGGGAATTCGGCGGAGGAAGACGACGACGACGGAGTCACCTAGTGCAG”, the figure is 9250 fluorescence intensity (a.u.).

In the case of “TTGTGTAGGTTTTGTTTCTTTCTTCTTTTTTCGAAAAGAGCGGAGTCACCTAGTGCAG”, the binding signal is 8940 fluorescence intensity (a.u.).

“TGTGTTGCTCTCTCTTCACTTGGTTGGCGGCGGCGCTGCGCGGAGTCACCTAGTGCAG”: the binding signal was 8060 fluorescence intensity (a.u.). Consider “GTGGGGTTGGGTTACGTGGTGGAGCTGAGCCCGGCGGCGCCGGAGTCACCTAGTGCAG”, for which the binding signal is 11600 fluorescence intensity (a.u.).

In the case of “ACGGCCAGGCAAGCAAGCAAACGCCGCGGCTACCAATACCCGGAGTCACCTAGTGCAG”, the binding signal is 39600 fluorescence intensity (a.u.).

On to “AGGTGGGGAGCGGCGGACTCGCGGTTGGGTTTGTGTGGTTCGGAGTCACCTAGTGCAG”, for which the binding signal is 14200 fluorescence intensity (a.u.). For “CTCTCTCGCTTCTTCTCTGTGTGTGTGTTGCGTGGTGGGGCGGAGTCACCTAGTGCAG”, the binding signal is 23800 fluorescence intensity (a.u.). Take “TAATTCATGGTTGGTTTTTAATTATATTTCCCTCCTTAAACGGAGTCACCTAGTGCAG”: the binding signal is 9580 fluorescence intensity (a.u.). As for “ACGGCACCTCATAGATTATTCCGTCCGTTCCAACAACCTCCGGAGTCACCTAGTGCAG”, the figure is 8320 fluorescence intensity (a.u.); as for “ATAACTCGGGTCGGACTCGGACCTCAGGCCCACGTATTCCCGGAGTCACCTAGTGCAG”, 8400 fluorescence intensity (a.u.); as for “ACTCTCTCCGTTTCGAAATGTTTGACGCTGTTGACTTTTTCGGAGTCACCTAGTGCAG”, 17500 fluorescence intensity (a.u.). As for “CGTCGGTGTGGTATGCTTGTCGCGCGGCGGCGCGGCCGTACGGAGTCACCTAGTGCAG”, the figure is 8790 fluorescence intensity (a.u.); as for “GCTCAGATTGTTCATCAAGTTTTTCCTCTGTGCTCTGTTTCGGAGTCACCTAGTGCAG”, 8890 fluorescence intensity (a.u.). For “TCCCTCGGTCCCATCGTATATATATATACCGTATGTCCCGCGGAGTCACCTAGTGCAG”, the binding signal is 9470 fluorescence intensity (a.u.).

On to “GCGGGGCGGTGACAACGACGGCGGTGCGGGGCGGTGGTGACGGAGTCACCTAGTGCAG”, for which the binding signal was 10300 fluorescence intensity (a.u.).

For “GGGGTGGGGTGGAGAGGGTGAAGCGGCGACGGTGACGATGCGGAGTCACCTAGTGCAG”, the binding signal is 9870 fluorescence intensity (a.u.). In the case of “CTTCCCTAAATGTTTGACACCGTTGACTTTTTAAAATATACGGAGTCACCTAGTGCAG” it was 10500 fluorescence intensity (a.u.); in that of “GTGAGGTGGGGTGGTGTGGCTTCTGCTGCTGCTGCTACTGCGGAGTCACCTAGTGCAG”, 15100 fluorescence intensity (a.u.).

With “GTACATACCCGTATTATTTATCTGTCGCTATGTAGGATTTCGGAGTCACCTAGTGCAG”, the binding signal is 10500 fluorescence intensity (a.u.). As for “CTTCGTTTTTTAATAGATGACGCCGTTGACTTTTTCTCACCGGAGTCACCTAGTGCAG”, the figure is 22000 fluorescence intensity (a.u.); as for “CACTTACACTTTCATTTTCGCTTCATGTAAAATAGTCAACCGGAGTCACCTAGTGCAG”, 8980 fluorescence intensity (a.u.). As for “AAAGTGATGTGGTGGTGGAGTTGTGGGTATATGATTTTATCGGAGTCACCTAGTGCAG”, the binding signal was 8790 fluorescence intensity (a.u.). As for “TCTAGGTTCTGTTCTATTCGGTTCTAGGTTATCATATTTTCGGAGTCACCTAGTGCAG”, the figure is 12100 fluorescence intensity (a.u.); as for “AAGCTTTGACTTTTTTTTGTCAAATTTTTTAAGTTTGATTCGGAGTCACCTAGTGCAG”, 20400 fluorescence intensity (a.u.).

As to “AATAATAAGAACGGTCAAACATATGCTAAAAAGTCAACGGCGGAGTCACCTAGTGCAG”, the binding signal is 11500 fluorescence intensity (a.u.). As for “TCTCTTTCTCTCGCTTTCTTTTTGCATAGTTTTCTTCATGCGGAGTCACCTAGTGCAG”, the figure is 8700 fluorescence intensity (a.u.). In the case of “CGTCCTTATATAATTGTTTTACTTGGTGATTTCATCTGGTCGGAGTCACCTAGTGCAG” it was 64500 fluorescence intensity (a.u.); in that of “TTTAATGTATGGTGCCGTTGACTTTTTTTATCAATATTTGCGGAGTCACCTAGTGCAG”, 41200 fluorescence intensity (a.u.); in that of “TGTTTTGGCTTTGGTCCCTTGCTTTTCTTTGGAGGTTGGACGGAGTCACCTAGTGCAG”, 10400 fluorescence intensity (a.u.). Take “TGTCAGTCACTGTCCCCTTCGTGGTCGTCTTCGCCACTTCCGGAGTCACCTAGTGCAG”: the binding signal is 9210 fluorescence intensity (a.u.). As for “GCCGCCGCCCGCCGCCGCCGAGACCGACCCGACCACGATGCGGAGTCACCTAGTGCAG”, the figure is 8960 fluorescence intensity (a.u.); as for “ACTTTGATTGGGCTGGGTTCATATGAGATTAGGGGAAAAACGGAGTCACCTAGTGCAG”, 13500 fluorescence intensity (a.u.).

For “ATGTTTGTTTGGTTGACTGCACTTGGTCCGACGGATGAAACGGAGTCACCTAGTGCAG”, the binding signal was 8720 fluorescence intensity (a.u.). As for “CAAAGTTGTGTGTTGTGAAGTGTGAAGGAGAGCTCTATTTCGGAGTCACCTAGTGCAG”, the figure is 8610 fluorescence intensity (a.u.). As for “CATGGGAATTTTGGTGGGATGGGGATGGAGAATTGAGCAACGGAGTCACCTAGTGCAG”, the figure is 8700 fluorescence intensity (a.u.); as for “AACGGTTCTTCTGGTCATTTCCAATTCGCCATCCGTCTGTCGGAGTCACCTAGTGCAG”, 8930 fluorescence intensity (a.u.). As for “AGTGTTCTAGACTTACGGGTTACGGTTTTTTTTGTTAGAGCGGAGTCACCTAGTGCAG”, the figure is 8090 fluorescence intensity (a.u.); as for “AGGGGCGGAACTGGGTAGGCAGGGTGGGTTATATTTGAGCCGGAGTCACCTAGTGCAG”, 10500 fluorescence intensity (a.u.).

For “TTTCCACCGTTTGGCGTTTGGGTAGGGTTGGGATGGGATGCGGAGTCACCTAGTGCAG”, the binding signal was 17200 fluorescence intensity (a.u.).

“GTGCGCGTTCTTGGTGTTATGGAGGCGGGTCTCGGCGGGGCGGAGTCACCTAGTGCAG”: the binding signal is 17600 fluorescence intensity (a.u.). In the case of “ACGCCTACAATGGTACTGTGTTTTTTTTATGATAGCGGTGCGGAGTCACCTAGTGCAG” it was 8060 fluorescence intensity (a.u.); in that of “CCGTTTCAAAATGTTTGACACCGTTGACTTTTTAGTACGTCGGAGTCACCTAGTGCAG”, 21100 fluorescence intensity (a.u.).
